Several values for one entry are separate records, joined by “and”; a condition that tells them apart may be missing. Equal entries are not always repeated. Inconclusive results are not listed. A call without a number means that no potency is given here. Activity calls are given as the source filed them. Calls follow the shape of the dose curve; as a rule, active = well fitted cell-killing curve with a large enough effect in the repeat runs; inconclusive = weak or mixed curves; inactive = no such curve, though single readings can be large or run the other way.
experiment: qHTS assay for identifying genotoxic compounds that show differential cytotoxicity against isogenic chicken DT40 cell lines with known DNA damage response pathways - Rad54/Ku70 mutant cell line (AID 743015); details: DT40 Rad54/Ku70 mutant viability, CellTiter-Glo, 40 h; series mostly up to 66.8 µM; also: nearly all actives have a fitted effect of over 60% in size
From the text: National Center for Advancing Translational Sciences [NCATS]
NIH Chemical Genomics Center [NCGC]
U.S. Environmental Protection Agency [EPA]
National Institutes of Environmental Health Sciences [NIEHS]
National Toxicology Program [NTP]
U.S. Food and Drug Administration [FDA]
DNA repair pathways play a critical role in cellular homeostasis by repairing DNA damage induced by endogenous processes and xenobiotics. Isogenic chicken DT40 cell lines deficient in different DNA repair pathways can be used to identify genotoxic compounds and aid in characterizing the nature of the DNA damage induced. Two DNA repair-deficient cell lines with disrupted genes, Rad54/Ku70 or Rev3, were used to screen the Tox21 10K compound library. Possible genotoxicity was based on the presence of a significant increase in cytotoxicity in one or more of the DNA repair-deficient cell lines compared to that observed in the parental DNA repair-proficient cell line. CellTiter Glo viability assay (Promega, Madison, WI) was used to measure cell viability in these cells after compound treatment. This assay includes the data from the Rad54/Ku70 mutant cell line.
Tox21 Assay Protocol Summary:
300 DT40 mutant cells in 5 uL/well were dispensed into white, solid-bottom 1536-well plates using a Multidrop Combi (ThermoFisher Scientific, Waltham, MA) dispenser. After the assay plates were incubated at 37 C/5% CO2 for approximately 0.5 hour, 23 nL of compounds dissolved in DMSO, positive controls or DMSO only was transferred into the assay plate by a pintool work station (Kalypsys, San Diego, CA). The assay plates were incubated at 37 C/5% CO2 for 40 hours. After 5 uL per well of CellTiter-Glo reagent was added into each well of the assay plates, the plates were incubated for 30 min at room temperature and the luminescence intensity of the plates was measured using a ViewLux (PerkinElmer, Shelton, CT) plate reader.
Potency is read from the fitted curve at half-maximal effect.

Structure (SMILES)	Potency
Nc1c(Br)cc(Br)c2c1C(=O)c1ccccc1C2=O	inactive
OCCSSCCO	inactive
CC(C)(C)NCC(O)c1cc(Cl)c(N)c(C(F)(F)F)c1 (stereo not given)	inactive
N#CC1(N=NC2(C#N)CCCCC2)CCCCC1	inactive
OCCCl	inactive
O=C(Cc1ccccc1)c1ccccc1	inactive
Cc1nnc(-c2ccccc2)c(=O)n1N	inactive
CC(C)C1(C)N=C(c2ncccc2C(=O)O)NC1=O (stereo not given)	inactive
CN1CC[C@]23c4c5ccc(O)c4O[C@H]2[C@@H](O)CC[C@H]3[C@H]1C5	inactive
O=C1c2ccccc2C(=O)N1SC(Cl)(Cl)Cl	135 nM (active) and 154 nM (active)
NC(=O)CF	inactive
COc1ccccc1N1CCNCC1	inactive
C[C@H](N)[C@H](O)c1ccc(O)c(O)c1	16.8 µM (active)
O=C(O)C(Cl)(Cl)Br	inactive
C=CCOC(=O)C(C)(C)OC(=O)c1cc(-n2c(=O)cc(C(F)(F)F)n(C)c2=O)ccc1Cl	60 µM (active)
CCc1ccccc1N	inactive
O=[N+]([O-])O[C@H]1CO[C@H]2[C@@H]1OC[C@H]2O[N+](=O)[O-]	inactive
O=C(NCNC(=O)NC1C(=O)NC(=O)N1CO)NC1C(=O)NC(=O)N1CO (stereo not given)	inactive
Oc1cccc(Cl)c1	inactive
C[C@]12C=CC3=C4CCC(=O)C=C4CC[C@H]3[C@@H]1CC[C@@H]2O	60.7 µM (active)

Structure (SMILES)	Potency
O=C(NC(=O)c1cc(F)c(F)cc1Cl)Nc1cc(F)ccc1N1CCC(C(=O)O)CC1	inactive
O=C=NC1CCCCC1	inactive
O=C(Cl)OCCOCCOC(=O)Cl	inactive
CN[C@@H](C)[C@H](O)c1ccccc1	inactive
C[C@]12CC[C@H]3[C@@H](CCC4=CC(=O)CC[C@@H]43)[C@@H]1CC[C@@H]2OC(=O)CCc1ccccc1	inactive
Cc1ccccc1	inactive
C[CH2][Hg][S]c1ccccc1C(=O)O	266 nM (active) and 109 nM (active)
Cc1ncc(C[n+]2csc(CCO)c2C)c(N)n1	inactive
Nc1ccccc1C(=O)OCCc1ccccc1	inactive
CC(Cc1ccccc1)NCc1ccccc1Cl (stereo not given)	18.8 µM (active)
C[C@@H]1C[C@@H]([C@H](O)CC2CC(=O)NC(=O)C2)C(=O)[C@@H](C)C1	133 nM (active) and 121 nM (active)
N#CC(C#N)=C(C#N)C#N	inactive
FC(F)OC(F)(F)C(F)Cl (stereo not given)	inactive
CCCCCCCCCCCCN(C)C	inactive
CCCCCCCCCCCC[N+](C)(C)CCOc1ccccc1	2.66 µM (active) and 6.11 µM (active)
CCC1CCC(=O)O1 (stereo not given)	inactive
COC1=CC(=O)O[C@@H](/C=C/c2ccc3c(c2)OCO3)C1	inactive
C=C(Cl)Cl	inactive
CCC1(CCC(C)C)C(=O)NC(=O)NC1=O	inactive
CCCCCBr	inactive

Reference: PubChem BioAssay (Tox21)
